The results in this text go back to PubChem BioAssay (NCI).

The nature of test [1]: NCI Yeast Anticancer Drug Screen. Data for the rad50 strain (AID 155).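 Also: 0% = growth of vehicle-only cultures of the same strain.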 As to conditions: S. cerevisiae rad50 strain growth inhibition, active compounds read high. In outline:
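Genetically altered yeast (DNA repair pathway); compound treatment; growth inhibition vs vehicle ctrl.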

Test [2] can be described thus: NCI Yeast Anticancer Drug Screen. Data for the mec2-1 strain (AID 157). As to conditions: S. cerevisiae mec2-1 strain, active compounds read high. In outline: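 Growth inhibition is read against vehicle-treated controls after compound exposure of the mec2-1 yeast strain, which is defective in DNA damage repair or cell cycle control.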
A short description of test [3]: NCI Yeast Anticancer Drug Screen. Data for the sgs1 mgt1 strain (AID 161).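 Also: 0% = growth of cultures given vehicle only.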 Conditions: S. cerevisiae sgs1 mgt1 strain, active compounds read high. Summed up:
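Growth of a repair-deficient yeast mutant was monitored after compound treatment and expressed as inhibition relative to vehicle-treated cultures.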

A short description of test [4]: NCI Yeast Anticancer Drug Screen. Data for the cln2 rad14 strain (AID 165).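 Also: 0% = growth equal to vehicle treated cultures.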 Conditions: S. cerevisiae cln2 rad14 strain, active compounds read high. In outline: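 Growth inhibition, relative to vehicle-treated controls, is the read-out. The test organism is a yeast strain with defined genetic alterations, cln2 rad14.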
Test [5] can be described thus: NCI Yeast Anticancer Drug Screen. Data for the bub3 strain (AID 167). As to conditions: S. cerevisiae bub3 mutant strain, active compounds read high. Summed up:
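Yeast carrying a defined mutation is treated with each compound, and growth is compared with that of vehicle-exposed cells to give inhibition.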

Test [6] is described as follows: NCI Yeast Anticancer Drug Screen. Data for the mlh1 rad18 strain (AID 175). As to conditions: S. cerevisiae mlh1 rad18 strain growth inhibition, active compounds read high. In outline: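 Cells of a genetically altered yeast strain, deficient in DNA damage repair, were treated with compound. Their growth was then compared with that of vehicle-treated cultures to give inhibition.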

The mark [7] stands for this setting: at 5.0 µM (retest, dose inferred, filed as 0.5).
[8] abbreviates: at 50.0 µM (retest, dose inferred, filed as 5.0).

About 79,000 compounds went through this panel and 15% of them were active in at least one assay; those are over-represented in the sample as a whole. Unmarked numbers belong to inactive results. The source made the active and inactive calls. Rule as the data show it: active = growth inhibition above about 70%; inactive = the rest.

`CCOC(=O)C(Br)C(Br)c1cccc(Cl)c1` (configuration not stated): the growth inhibition was 53% in test [1] (setting [7]); 99% (active) in test [1] (setting [8]); 99.5% (active) in test [1] (at 50.0 µM); 64% in test [2] (setting [7]); 99% (active) in test [2] (setting [8]); 99.7% (active) in test [2] (at 50.0 µM). The growth inhibition in test [3] (setting [7]) is 84% (active); in test [3] (setting [8]) it was 99% (active); in test [3] (at 50.0 µM), 99.8% (active); in test [4] (setting [7]), 31%; in test [4] (setting [8]), 99% (active); in test [4] (at 50.0 µM), 99.4% (active). Also, the growth inhibition was 57% in test [5] (setting [7]); 99% (active) in test [5] (setting [8]); 99.8% (active) in test [5] (at 50.0 µM); 84% (active) in test [6] (setting [7]); 99% (active) in test [6] (setting [8]); 99.5% (active) in test [6] (at 50.0 µM).
For the compound `N#Cc1c(-c2ccc([N+](=O)[O-])cc2)c(C#N)c(=O)n(NS(=O)(=O)c2ccccc2)c1S`, the growth inhibition in test [1] (setting [7]) was 35%; in test [1] (setting [8]), 91% (active); in test [1] (at 50.0 µM) it was 51.8%; in test [2] (setting [7]), 15%; in test [2] (setting [8]), 81% (active); in test [2] (at 50.0 µM) it was 81.6% (active). Further, the growth inhibition in test [3] (setting [7]) is 17%; in test [3] (setting [8]) it was 88% (active); in test [3] (at 50.0 µM), 78% (active); in test [4] (setting [7]), 46%; in test [4] (setting [8]), 67%; in test [4] (at 50.0 µM), 40%. The growth inhibition is 46% in test [5] (setting [7]); 87% (active) in test [5] (setting [8]); 61.6% in test [5] (at 50.0 µM); 31% in test [6] (setting [7]); 81% (active) in test [6] (setting [8]); 78.8% (active) in test [6] (at 50.0 µM).
For `CC(C)c1ccc(N2C(=O)C=CC2=O)cc1`, the growth inhibition was 98% (active) in test [1] (setting [7]); 97% (active) in test [1] (setting [8]); 99.7% (active) in test [1] (at 50.0 µM); 98% (active) in test [2] (setting [7]); 99% (active) in test [2] (setting [8]); 99.7% (active) in test [2] (at 50.0 µM). Besides, the growth inhibition in test [3] (setting [7]) was 95% (active); in test [3] (setting [8]) it was 98% (active); in test [3] (at 50.0 µM), 99.5% (active); in test [4] (setting [7]), 91% (active); in test [4] (setting [8]) it was 99% (active); in test [4] (at 50.0 µM), 99.5% (active). Moreover, the growth inhibition in test [5] (setting [7]) is 98% (active); in test [5] (setting [8]) it was 98% (active); in test [5] (at 50.0 µM), 99.5% (active); in test [6] (setting [7]), 95% (active); in test [6] (setting [8]) it was 98% (active); in test [6] (at 50.0 µM), 99.2% (active).
With `O=[N+]([O-])c1cccc(F)c1O`, the growth inhibition was 5% in test [1] (setting [7]); 87% (active) in test [1] (setting [8]); 52.5% in test [1] (at 50.0 µM); 6% in test [2] (setting [7]); 79% (active) in test [2] (setting [8]); 33.1% in test [2] (at 50.0 µM). Further, the growth inhibition in test [3] (setting [7]) is 6%; in test [3] (setting [8]), 78% (active); in test [3] (at 50.0 µM), 42.5%; in test [4] (setting [7]) it was 6%; in test [4] (setting [8]) it was 65%; in test [4] (at 50.0 µM), 0.25%. Further, the growth inhibition is 0% in test [5] (setting [7]); 73% (active) in test [5] (setting [8]); 11.3% in test [5] (at 50.0 µM); 0% in test [6] (setting [7]); 89% (active) in test [6] (setting [8]); 78.3% (active) in test [6] (at 50.0 µM).
For the compound `Fc1ccc(NC2=NCCN=C(Nc3ccc(F)cc3)SS2)cc1`, the growth inhibition in test [1] (setting [7]) is 0%; in test [1] (setting [8]) it was 70% (active); in test [1] (at 50.0 µM), 85% (active); in test [2] (setting [7]) it was 6%; in test [2] (setting [8]), 66%; in test [2] (at 50.0 µM), 86.5% (active). The growth inhibition in test [3] (setting [7]) was 4%; in test [3] (setting [8]), 69%; in test [3] (at 50.0 µM), 86% (active); in test [4] (setting [7]) it was -9%; in test [4] (setting [8]), 77% (active); in test [4] (at 50.0 µM), 69.8%. Besides, the growth inhibition in test [5] (setting [7]) was 6%; in test [5] (setting [8]), 76% (active); in test [5] (at 50.0 µM), 88% (active); in test [6] (setting [7]), 29%; in test [6] (setting [8]), 85% (active); in test [6] (at 50.0 µM), 80.8% (active).
Regarding `c1ccc(COc2ccc(C[P+](c3ccccc3)(c3ccccc3)c3ccccc3)cc2)cc1`, the growth inhibition was 97% (active) in test [1] (setting [7]); 100% (active) in test [1] (setting [8]); 99.3% (active) in test [1] (at 50.0 µM); 98% (active) in test [2] (setting [7]); 100% (active) in test [2] (setting [8]); 99.5% (active) in test [2] (at 50.0 µM). Also, the growth inhibition in test [3] (setting [7]) was 99% (active); in test [3] (setting [8]) it was 100% (active); in test [3] (at 50.0 µM), 99.7% (active); in test [4] (setting [7]), 98% (active); in test [4] (setting [8]), 98% (active); in test [4] (at 50.0 µM), 99.6% (active). Moreover, the growth inhibition in test [5] (setting [7]) was 99% (active); in test [5] (setting [8]) it was 99% (active); in test [5] (at 50.0 µM), 99.5% (active); in test [6] (setting [7]) it was 99% (active); in test [6] (setting [8]) it was 99% (active); in test [6] (at 50.0 µM) it was 99.3% (active).
Regarding `C=C1N(S(=O)(=O)c2ccc(C)cc2)C(=O)OCC12CCCC2`, the growth inhibition was -22% in test [1] (setting [7]); 3% in test [1] (setting [8]); 2.2% in test [1] (at 50.0 µM); -15% in test [2] (setting [7]); -21% in test [2] (setting [8]); -1.5% in test [2] (at 50.0 µM). Further, the growth inhibition in test [3] (setting [7]) is -21%; in test [3] (setting [8]) it was 9%; in test [3] (at 50.0 µM), 20%; in test [4] (setting [7]) it was -21%; in test [4] (setting [8]) it was 5%; in test [4] (at 50.0 µM), 8.9%. Besides, the growth inhibition was -16% in test [5] (setting [7]); 43% in test [5] (setting [8]); 54.2% in test [5] (at 50.0 µM); -24% in test [6] (setting [7]); -2% in test [6] (setting [8]); 3.5% in test [6] (at 50.0 µM).
On to `COc1cc(OC)cc(C2SCC(=O)N2c2nncs2)c1` (configuration not stated), for which the growth inhibition was 2% in test [1] (setting [7]); 2% in test [1] (setting [8]); 20.2% in test [1] (at 50.0 µM); -5% in test [2] (setting [7]); -3% in test [2] (setting [8]); 97% (active) in test [2] (at 50.0 µM). For the same compound, the growth inhibition in test [3] (setting [7]) was 0%; in test [3] (setting [8]), 2%; in test [3] (at 50.0 µM) it was 55.5%; in test [4] (setting [7]), -2%; in test [4] (setting [8]), 2%; in test [4] (at 50.0 µM) it was 98.8% (active). Further, the growth inhibition is 1% in test [5] (setting [7]); 13% in test [5] (setting [8]); 98.6% (active) in test [5] (at 50.0 µM); 0% in test [6] (setting [7]); 4% in test [6] (setting [8]); 96.8% (active) in test [6] (at 50.0 µM).
For the compound `C=CCNc1nc2c(s1)C(=O)c1ccccc1C2=O`, the growth inhibition in test [1] (setting [7]) is 95% (active); in test [1] (setting [8]), 98% (active); in test [1] (at 50.0 µM), 90.8% (active); in test [2] (setting [7]) it was 99% (active); in test [2] (setting [8]), 99% (active); in test [2] (at 50.0 µM), 93.3% (active). The growth inhibition in test [3] (setting [7]) is 100% (active); in test [3] (setting [8]), 99% (active); in test [3] (at 50.0 µM), 93.9% (active); in test [4] (setting [7]), 76% (active); in test [4] (setting [8]), 99% (active); in test [4] (at 50.0 µM) it was 91.8% (active). The growth inhibition in test [5] (setting [7]) is 99% (active); in test [5] (setting [8]) it was 99% (active); in test [5] (at 50.0 µM), 91.9% (active); in test [6] (setting [7]), 98% (active); in test [6] (setting [8]) it was 98% (active); in test [6] (at 50.0 µM) it was 88% (active).
